Assay outcomes from PubChem BioAssay.
HCMV inh: inhibitors of human cytomegalovirus; HFF cells, HCMV-luciferase reporter, 72 h; stronger effect = lower value; activity change, negative = inhibition, % at 57.5 µM; actives 4.5% (n = 410,000); AID 1259415; in the data active means activity change below about -60%; inconclusive means no clear call, values can overlap the other calls; inactive means above about -39%
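Human foreskin fibroblasts infected with luciferase-reporter HCMV at MOI 1 PFU/cell, compounds at two doses. Luciferase measured 72 h post infection; normalized to buffer-only basal and Salinomycin (10uM) controls.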
LASV entry inh: blocks Lassa virus binding to or entry into cells; Lassa virus pseudotype entry inhibition, cell reporter; Potency, µM (doses to about 37.9 µM), for the others: top-dose activity change, negative = inhibition, hits mostly inhibitors; actives 1.2% (n = 300,000); calls by dose curve; tested in HEK293 cells; further: potency means the concentration at half of the fitted maximal effect; nearly all actives have a fitted effect of over 50% in size
VACV Venus inh: inhibitors of vaccinia virus (Venus reporter) | actives 0.46% (n = 330,000) | AID 720580 | Potency, µM (top dose mostly 36.5 µM), without a hit: at the highest dose activity change, negative = inhibition, usual class: inhibitors | Vaccinia virus Venus reporter expression, fluorescence; calls by dose curve; tested in A549 cells; further: potency means the concentration at half of the fitted maximal effect; nearly all actives have a fitted effect of over 30% in size
FMDV inh: antivirals against foot and mouth disease virus | FMDV antiviral cell-based qHTS | Potency, µM (titrated, usually from 57.9 µM), without a hit: top-dose activity change, negative = inhibition, most hits filed as inhibitors | actives 1.2% (n = 410,000); calls by dose curve; tested in HEK293T cells; further: read-out not given here; potency means the concentration at half of the fitted maximal effect; nearly all actives have a fitted effect of over 45% in size
MARV entry inh: Marburg virus entry inhibition | Marburg virus pseudotyped entry inhibition, cell reporter | Potency, µM (titrated, usually from 37.8 µM), inactives show at the top dose activity change, negative = inhibition, most hits filed as inhibitors | actives 1.8% (n = 300,000) | AID 540276; calls by dose curve; tested in HEK293 cells; further: potency means the concentration at half of the fitted maximal effect
VACV mCherry inh: vaccinia inhibition (mCherry reporter); Vaccinia virus mCherry reporter infection, fluorescence; Potency, µM (series often up to 36.5 µM), for the others: top-dose activity change, negative = inhibition, hits mostly inhibitors; actives 0.63% (n = 310,000); calls by dose curve; tested in A549 cells; further: potency means the concentration at half of the fitted maximal effect; nearly all actives have a fitted effect of over 35% in size
* hit, by the source's call; i = inactive; ? = inconclusive; · = no result given; ! = not active in a repeat; [ ] = remark or other dose. Hits are enriched below; roughly 6.5% of the tested compounds scored in any of these assays. On the % scale 0 is the no-effect control and ±100 the full control effect.

SMILES | HCMV inh | LASV entry inh | VACV Venus inh | FMDV inh | MARV entry inh | VACV mCherry inh
Cc1cccc2c1-c1sc(C(=O)Nc3ccccc3N3CCN(C)CC3)cc1CO2 | -5 | ? | -24% | ? | 16µM* | -19%
COc1ccc(-c2nc3cnc(Nc4ccc(F)c(Cl)c4)cc3n2C)cc1OC | -30 | · | · | · | · | ·
O=C(NC1CCN(S(=O)(=O)c2ccc(F)cc2)CC1)C1CCCCC1 | 22 | 8%[46.1 µM] | -8% | -12% | 1%[46.1 µM] | -18%
C[C@]12CC[C@@H](O)CC1=CCC1C2CC[C@@]2(C)C1CC[C@@H]2N (stereo partly specified) | -25 | -4%[46.1 µM] | -9% | -10% | -1%[46.1 µM] | i
CCOC(=O)C1(Cc2cccc(OC)c2)CCN(Cc2ccc(OC)c(OC)c2)CC1 | -27 | ? | -18% | -26% | 4.5µM* | i
CC(NC(=O)/C(C#N)=C/c1ccc(Cl)c([N+](=O)[O-])c1)c1ccccc1 (stereo unspecified) | -100* | ? | · | 32µM* | ? | ·
Cc1ccc(-n2ncc3c(SCc4ccccc4)ncnc32)cc1 | -63* | 19% | -11% | 4% | ? | i
COc1ccccc1C(=O)NCCC(=O)N1CCN(c2ccc(C(F)(F)F)cn2)CC1 | -85* | 10% | -10% | ? | -26%[46.1 µM] | -10%
O=C(CCN1CCCCC1)Nc1ccc(Br)cc1C(=O)c1ccccc1 | ? | -9%[46.1 µM] | -13% | -22% | 13µM* | i
CCOC(=O)c1ccc(P(=O)(c2ccccc2)c2ccccc2)cc1 | -97* | · | · | 8% | · | ·
Cc1nn(Cc2ccccc2)c(Cl)c1C(=O)Nc1ccc(OC(F)(F)F)cc1 | -69* | -22% | -29% | -26% | -1% | -19%
O=C(Cc1ccccc1)Nc1nc(=O)c2ccccc2s1 | -2 | -7% | -12% | 15% | 8% | -15%
O=C(O)/C=C/C(=O)N1N=C(c2ccco2)CC1c1ccco1 (stereo unspecified) | 12 | ? | -1% | -10% | ? | -6%
CS(=O)(=O)N(CC(=O)N1CCN(Cc2ccc3c(c2)OCO3)CC1)Cc1ccc(Cl)cc1 | -84* | 9.2µM* | · | ? | 0% | ·
O=C(Nc1cc(F)ccc1F)N1C[C@H]2[C@@H](c3ccccc31)[C@H](CO)N2C(=O)c1ccccc1 | 42 | · | · | · | · | ·
COc1cc(N2C(=O)C=CC2=O)ccc1N1C(=O)C=CC1=O | -76* | ? | ? | 32µM* | ? | -30%
C=CCN=C1N[C@@H](c2ccccc2)[C@H](C(=O)OC)[C@@H](C)N1CC | · | · | · | · | -25%[14.2 µM] | ·
COc1ccc(CN(C(=O)c2ccc(C)cc2)c2cccc(N)c2)cc1 | -16 | · | -16% | 23% | · | -20%
Cc1ccc(NC(=O)CCCn2c3ccccc3c(=O)c3cc(C)ccc32)c(Br)c1 | ? | 2.8µM* | -15%[7.34 µM] | -28% | · | -9%[7.34 µM]
Cc1cccc(N2CCN(C(=O)C3CCN(S(=O)(=O)c4ccc5c(c4)oc(=O)n5C)CC3)CC2)c1C | ? | 0%[46.1 µM] | -16% | -5% | ? | -24%
COc1cc(NC(=O)Cn2ccn(Cc3ccccc3OC)c(=O)c2=O)cc(OC)c1 | -32 | -17%[46.1 µM] | 0% | 29% | · | -3%
CC(C)c1c(C(=O)NCC2(N3CCCCC3)CCCC2)cnn1-c1nccc(-c2ccco2)n1 | · | · | -11% | 1% | · | -15%
COc1ccc(NC(=O)c2ccc(CN3CCN(c4ccccc4)CC3)cc2)cc1OC | · | ? | -22% | -8% | 10µM* | ·
O=[N+]([O-])c1ccc(Cl)c(/C=N/Nc2nc(N3CCOCC3)nc(N3CCOCC3)n2)c1 | 19 | -13% | · | 8% | 0.052µM* | ·
Cn1ncc(Cl)c1C(=O)NC(=S)Nc1sc2c(c1C#N)CCCCC2 | -60* | 21% | -3% | -1% | 17% | -15%
SMILES | HCMV inh | LASV entry inh | VACV Venus inh | FMDV inh | MARV entry inh | VACV mCherry inh
O=C(O)c1nn(CCOc2c(Cl)cccc2Cl)c(=O)c2ccccc12 | -75* | ? | 9% | -3% | ? | 11µM*
CCOC(=O)c1cnc(N2CCN(c3cccc(C)c3C)CC2)c2ccccc12 | 33 | ? | -12%[7.34 µM] | -15% | · | -1%[7.34 µM]
COc1ccc2c(c1)C(CC(C)=O)N(c1ccc(-c3cnc(OC)nc3)cc1)C(c1ccsc1)=C2 (stereo unspecified) | 8 | · | -10% | -13% | · | 15%
O=C(NNc1nc(-c2ccccc2)cs1)c1ccc(F)cc1 | -80* | 10% | -4% | 7% | -1% | i
CC1(O)CCN2C(=O)CCc3cccc1c32 (stereo unspecified) | -61* | · | · | -18% | · | ·
CC(C)(C)c1cc(CCC(=O)NN)cc(C(C)(C)C)c1O | -12 | ? | -12% | -13% | -5%[46.1 µM] | 2%
CCOCCCn1c(SCC(=O)Nc2ccccc2Cl)nc2c(oc3ccccc32)c1=O | 0 | · | -5% | ? | -1%[46.1 µM] | -15%
COc1cccc(/C=C/c2ccc3ccccc3[n+]2C)c1OC | · | · | -12% | · | · | -29%
COc1ccccc1C(=O)NCCC(=O)N1CCN(c2ccccc2Cl)CC1 | 3 | 23% | ? | ? | -3% | -14%
CSc1ccc(/C=c2\s/c(=C\C(=O)C(C)(C)C)n(CC(=O)NCCC3=CCCCC3)c2=O)cc1 | -13 | · | · | -20% | · | ·
O=C(CN1CCC(C(O)(c2ccccc2)c2ccccc2)CC1)Nc1ccccc1 | -27 | ? | -14% | · | 23µM* | -13%
COc1ccc(N2CCN(C3CCCN(S(=O)(=O)c4ccccc4)C3)CC2)cc1 (stereo unspecified) | -31 | -12% | -16% | -1% | 0% | -1%
Nc1ccc(N=Nc2ccccc2)c(N)n1 | -102* | ? | -15% | 13% | -7% | -13%
Oc1cc2c(cc1O)C(c1ccccc1)CNCC2 (stereo unspecified) | -31 | ? | -11% | -12% | 16µM*! | -15%
COC(=O)C1=C(CN2CCCc3ccccc32)NC(=O)NC1c1ccc(F)cc1 (stereo unspecified) | -81* | ? | -15% | · | ? | ?
N#CC(C#N)=c1ccc2c(c1)NC1(CCCCC1)N=2 | -85* | ? | -36% | 25µM* | ? | -25%
COc1cc2c(c(OC)c1OC)C(c1ccc3c(c1)OCO3)CC(=O)O2 (stereo unspecified) | -8 | · | -5% | -10% | · | i
O=C(Cn1nc(CNc2ccc(Br)cc2)[n+]2c1CCCCC2)c1ccc([N+](=O)[O-])cc1 | -92* | -2% | -15% | -12% | -18% | -19%
CC(C)(C)NCC(O)(c1ccc(Cl)cc1)c1ccc(Cl)cc1 | · | ? | 0% | -24% | 3.2µM* | ?
COc1cccc(CNc2nc3cc(-c4ccc(C)cc4)sc3c(=O)n2C)c1OC | 2 | · | -23% | 5% | · | -13%
